Source: publication PMC11006913
Changes are numbered by the printed parent chain.

Legend:
Experiment in all cases: PBM; 200 nM protein, PBS
Settings in all cases: dsDNA, one strand shown
[1] = biological target: T1, VENTX (Homo sapiens, UniProt O95231 78-163, R121Q)
T1 sequence: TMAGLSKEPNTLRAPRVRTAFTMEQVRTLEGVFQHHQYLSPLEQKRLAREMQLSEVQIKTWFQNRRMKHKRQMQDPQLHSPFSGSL

[2] = biological target: T2, VENTX (Homo sapiens, UniProt O95231 78-163)
T2 sequence: T1 sequence with Q44R

[3] = biological target: ALX4 (Homo sapiens, UniProt Q9H161 200-286)
[4] = biological target: T3, PAX4 (Homo sapiens, UniProt O43316 9-242, R200K)
T3 sequence: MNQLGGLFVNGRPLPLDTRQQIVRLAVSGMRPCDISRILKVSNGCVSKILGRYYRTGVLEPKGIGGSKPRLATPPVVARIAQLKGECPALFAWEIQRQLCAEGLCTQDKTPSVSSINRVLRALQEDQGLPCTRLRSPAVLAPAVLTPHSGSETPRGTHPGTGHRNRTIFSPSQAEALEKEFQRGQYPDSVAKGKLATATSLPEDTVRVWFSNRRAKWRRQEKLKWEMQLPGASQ

[5] = biological target: T4, VENTX (Homo sapiens, UniProt O95231 78-163, Y115F)
T4 sequence: T1 sequence with Y38F, Q44R

[6] = biological target: T5, PAX4 (Homo sapiens, UniProt O43316 9-242)
T5 sequence: T3 sequence with K192R

[7] = biological target: ALX4 (Homo sapiens, UniProt Q9H161 200-286, Q225E)
[8] = biological target: MSX2 (Homo sapiens, UniProt P35548 130-214, R199I)
[9] = biological target: T6, PAX4 (Homo sapiens, UniProt O43316 9-242, R200Q)
T6 sequence: T3 sequence with K192Q

[10] = biological target: T7, PAX4 (Homo sapiens, UniProt O43316 9-242, F177V)
T7 sequence: T3 sequence with F169V, K192R

[11] = biological target: MSX2 (Homo sapiens, UniProt P35548 130-214)
[12] = biological target: T8, PAX4 (Homo sapiens, UniProt O43316 9-242, F177Y)
T8 sequence: T3 sequence with F169Y, K192R

[13] = biological target: MSX2 (Homo sapiens, UniProt P35548 130-214, F161Y)
[14] = biological target: T9, PAX4 (Homo sapiens, UniProt O43316 9-242, R227W)
T9 sequence: T3 sequence with K192R, R219W

[15] = biological target: HOXA7 (Homo sapiens, UniProt P31268 116-202)
[16] = biological target: HOXA7 (Homo sapiens, UniProt P31268 116-202, W177C)
[17] = biological target: HOXB6 (Homo sapiens, UniProt P17509 132-218, K202E)
[18] = biological target: HOXB6 (Homo sapiens, UniProt P17509 132-218)
[19] = biological target: T10, NKX2-6 (Homo sapiens, UniProt A6NCS4 118-204, R150C)
T10 sequence: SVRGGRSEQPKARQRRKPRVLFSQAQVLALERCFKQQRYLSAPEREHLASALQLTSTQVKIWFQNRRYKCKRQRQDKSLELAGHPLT

[20] = biological target: PRRX1 (Homo sapiens, UniProt P54821 80-166, F113S)
[21] = biological target: PRRX1 (Homo sapiens, UniProt P54821 80-166)
[22] = biological target: HOXC10 (Homo sapiens, UniProt Q9NYD6 254-340)
[23] = biological target: ALX1 (Homo sapiens, UniProt Q15699 118-204, L144V)
[24] = biological target: ALX3 (Homo sapiens, UniProt O95076 139-225, N203Q)
[25] = biological target: ALX1 (Homo sapiens, UniProt Q15699 118-204, L144R)
[26] = biological target: HOXC10 (Homo sapiens, UniProt Q9NYD6 254-340, K271E)
[27] = biological target: ALX3 (Homo sapiens, UniProt O95076 139-225)
[28] = biological target: ALX3 (Homo sapiens, UniProt O95076 139-225, L168Q)
[29] = biological target: ALX3 (Homo sapiens, UniProt O95076 139-225, L168V)
[30] = biological target: ALX1 (Homo sapiens, UniProt Q15699 118-204)
[31] = biological target: ALX3 (Homo sapiens, UniProt O95076 139-225, N203S)
[32] = biological target: HOXA2 (Homo sapiens, UniProt O43364 129-215, R185T)
[33] = biological target: HOXA2 (Homo sapiens, UniProt O43364 129-215, R185K)
[34] = biological target: HOXA2 (Homo sapiens, UniProt O43364 129-215, Y150S)
[35] = biological target: HOXA2 (Homo sapiens, UniProt O43364 129-215)
HOXA2 (Homo sapiens, UniProt O43364 129-215), sequence (O43364 129-215): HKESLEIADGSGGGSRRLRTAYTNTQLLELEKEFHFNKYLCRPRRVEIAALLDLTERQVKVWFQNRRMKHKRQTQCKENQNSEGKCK

HOXA7 (Homo sapiens, UniProt P31268 116-202), sequence (P31268 116-202): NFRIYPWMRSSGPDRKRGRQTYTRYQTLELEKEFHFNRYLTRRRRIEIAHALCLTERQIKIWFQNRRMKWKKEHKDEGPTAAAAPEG
HOXA7 (Homo sapiens, UniProt P31268 116-202, W177C), sequence (P31268 116-202 W177C): as the sequence (P31268 116-202) above, with W62C counted along it
ALX3 (Homo sapiens, UniProt O95076 139-225, N203S), sequence (O95076 139-225 N203S): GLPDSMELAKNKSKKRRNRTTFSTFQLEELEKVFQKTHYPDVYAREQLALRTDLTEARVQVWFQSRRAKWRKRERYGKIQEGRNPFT
ALX3 (Homo sapiens, UniProt O95076 139-225, N203Q), sequence (O95076 139-225 N203Q): as the sequence (O95076 139-225 N203S) above, with S65Q counted along it
ALX4 (Homo sapiens, UniProt Q9H161 200-286, Q225E), sequence (Q9H161 200-286 Q225E): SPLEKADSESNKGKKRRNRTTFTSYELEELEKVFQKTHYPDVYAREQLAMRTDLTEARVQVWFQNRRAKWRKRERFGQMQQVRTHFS
ALX4 (Homo sapiens, UniProt Q9H161 200-286), sequence (Q9H161 200-286): as the sequence (Q9H161 200-286 Q225E) above, with E26Q counted along it
ALX3 (Homo sapiens, UniProt O95076 139-225), sequence (O95076 139-225): as the sequence (O95076 139-225 N203S) above, with S65N counted along it
ALX3 (Homo sapiens, UniProt O95076 139-225, L168V), sequence (O95076 139-225 L168V): as the sequence (O95076 139-225 N203S) above, with L30V, S65N counted along it
MSX2 (Homo sapiens, UniProt P35548 130-214), sequence (P35548 130-214): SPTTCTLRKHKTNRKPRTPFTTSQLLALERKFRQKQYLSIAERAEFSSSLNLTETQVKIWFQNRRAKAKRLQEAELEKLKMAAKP
ALX3 (Homo sapiens, UniProt O95076 139-225, L168Q), sequence (O95076 139-225 L168Q): as the sequence (O95076 139-225 N203S) above, with L30Q, S65N counted along it
MSX2 (Homo sapiens, UniProt P35548 130-214, F161Y), sequence (P35548 130-214 F161Y): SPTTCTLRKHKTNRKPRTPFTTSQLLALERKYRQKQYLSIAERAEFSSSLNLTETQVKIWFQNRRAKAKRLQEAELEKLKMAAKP
MSX2 (Homo sapiens, UniProt P35548 130-214, R199I), sequence (P35548 130-214 R199I): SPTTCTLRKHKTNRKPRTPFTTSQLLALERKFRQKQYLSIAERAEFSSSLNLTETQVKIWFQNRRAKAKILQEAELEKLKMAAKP
PRRX1 (Homo sapiens, UniProt P54821 80-166), sequence (P54821 80-166): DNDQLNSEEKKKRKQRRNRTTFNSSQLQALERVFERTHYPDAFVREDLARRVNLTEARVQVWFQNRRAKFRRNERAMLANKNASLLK
HOXB6 (Homo sapiens, UniProt P17509 132-218), sequence (P17509 132-218): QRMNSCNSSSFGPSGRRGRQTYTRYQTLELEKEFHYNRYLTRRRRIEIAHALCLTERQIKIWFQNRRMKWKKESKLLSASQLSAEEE
HOXC10 (Homo sapiens, UniProt Q9NYD6 254-340, K271E), sequence (Q9NYD6 254-340 K271E): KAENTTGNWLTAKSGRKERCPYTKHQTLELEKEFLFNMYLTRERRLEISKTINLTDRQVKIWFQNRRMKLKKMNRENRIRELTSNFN
HOXB6 (Homo sapiens, UniProt P17509 132-218, K202E), sequence (P17509 132-218 K202E): as the sequence (P17509 132-218) above, with K71E counted along it
PRRX1 (Homo sapiens, UniProt P54821 80-166, F113S), sequence (P54821 80-166 F113S): as the sequence (P54821 80-166) above, with F34S counted along it
ALX1 (Homo sapiens, UniProt Q15699 118-204), sequence (Q15699 118-204): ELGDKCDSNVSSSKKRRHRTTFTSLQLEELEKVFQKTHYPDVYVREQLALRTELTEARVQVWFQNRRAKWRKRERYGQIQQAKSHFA
HOXC10 (Homo sapiens, UniProt Q9NYD6 254-340), sequence (Q9NYD6 254-340): as the sequence (Q9NYD6 254-340 K271E) above, with E18K counted along it
HOXA2 (Homo sapiens, UniProt O43364 129-215, R185T), sequence (O43364 129-215 R185T): as the sequence (O43364 129-215) above, with R57T counted along it
ALX1 (Homo sapiens, UniProt Q15699 118-204, L144V), sequence (Q15699 118-204 L144V): as the sequence (Q15699 118-204) above, with L27V counted along it
ALX1 (Homo sapiens, UniProt Q15699 118-204, L144R), sequence (Q15699 118-204 L144R): as the sequence (Q15699 118-204) above, with L27R counted along it
HOXA2 (Homo sapiens, UniProt O43364 129-215, R185K), sequence (O43364 129-215 R185K): as the sequence (O43364 129-215) above, with R57K counted along it
HOXA2 (Homo sapiens, UniProt O43364 129-215, Y150S), sequence (O43364 129-215 Y150S): as the sequence (O43364 129-215) above, with Y22S counted along it

In the case of GAAGCCGC, the binding signal [1] is reported as 8.12 upbm affinity estimate (log intensity, higher = more binding, comparable within an allelic series), the binding signal [2] is reported as 8.07 upbm affinity estimate (log intensity, higher = more binding, comparable within an allelic series) and the binding signal [3] is reported as 8.19 upbm affinity estimate (log intensity, higher = more binding, comparable within an allelic series). The binding signal [4] was 9.31 upbm affinity estimate (log intensity, higher = more binding, comparable within an allelic series), the binding signal [5] was 8.31 upbm affinity estimate (log intensity, higher = more binding, comparable within an allelic series) and the binding signal [6] was 9.25 upbm affinity estimate (log intensity, higher = more binding, comparable within an allelic series). For the same sequence, the binding signal [7] was 8.07 upbm affinity estimate (log intensity, higher = more binding, comparable within an allelic series), the binding signal [8] was 9.54 upbm affinity estimate (log intensity, higher = more binding, comparable within an allelic series) and the binding signal [9] was 9.31 upbm affinity estimate (log intensity, higher = more binding, comparable within an allelic series). The binding signal [10] was 9.32 upbm affinity estimate (log intensity, higher = more binding, comparable within an allelic series), the binding signal [11] was 9.58 upbm affinity estimate (log intensity, higher = more binding, comparable within an allelic series) and the binding signal [12] was 9.18 upbm affinity estimate (log intensity, higher = more binding, comparable within an allelic series). For the same sequence, the binding signal [13] was 9.63 upbm affinity estimate (log intensity, higher = more binding, comparable within an allelic series) and the binding signal [14] was 9.34 upbm affinity estimate (log intensity, higher = more binding, comparable within an allelic series).
With CGTCCAGC the binding signal [1] was 8.04 upbm affinity estimate (log intensity, higher = more binding, comparable within an allelic series), the binding signal [2] was 7.65 upbm affinity estimate (log intensity, higher = more binding, comparable within an allelic series) and the binding signal [15] was 8.59 upbm affinity estimate (log intensity, higher = more binding, comparable within an allelic series). For the same sequence, the binding signal [5] was 7.81 upbm affinity estimate (log intensity, higher = more binding, comparable within an allelic series), the binding signal [8] was 9.63 upbm affinity estimate (log intensity, higher = more binding, comparable within an allelic series) and the binding signal [11] was 9.6 upbm affinity estimate (log intensity, higher = more binding, comparable within an allelic series). For the same sequence, the binding signal [13] was 9.74 upbm affinity estimate (log intensity, higher = more binding, comparable within an allelic series) and the binding signal [16] was 8.41 upbm affinity estimate (log intensity, higher = more binding, comparable within an allelic series).
ACCCATTA was tested, and the binding signal [1] was 12.1 upbm affinity estimate (log intensity, higher = more binding, comparable within an allelic series), the binding signal [2] was 12.9 upbm affinity estimate (log intensity, higher = more binding, comparable within an allelic series) and the binding signal [15] was 11.2 upbm affinity estimate (log intensity, higher = more binding, comparable within an allelic series). For the same sequence, the binding signal [5] was 11.7 upbm affinity estimate (log intensity, higher = more binding, comparable within an allelic series), the binding signal [17] was 9.84 upbm affinity estimate (log intensity, higher = more binding, comparable within an allelic series) and the binding signal [16] was 8.76 upbm affinity estimate (log intensity, higher = more binding, comparable within an allelic series). For the same sequence, the binding signal [18] was 11.8 upbm affinity estimate (log intensity, higher = more binding, comparable within an allelic series).
CCAAGGGC was tested, and the binding signal [1] was 8.09 upbm affinity estimate (log intensity, higher = more binding, comparable within an allelic series), the binding signal [2] was 8.33 upbm affinity estimate (log intensity, higher = more binding, comparable within an allelic series) and the binding signal [5] was 8.21 upbm affinity estimate (log intensity, higher = more binding, comparable within an allelic series).
With CGGCCCCA the binding signal [1] was 8.18 upbm affinity estimate (log intensity, higher = more binding, comparable within an allelic series), the binding signal [2] was 8.34 upbm affinity estimate (log intensity, higher = more binding, comparable within an allelic series) and the binding signal [4] was 9.24 upbm affinity estimate (log intensity, higher = more binding, comparable within an allelic series). For the same sequence, the binding signal [5] was 8.08 upbm affinity estimate (log intensity, higher = more binding, comparable within an allelic series), the binding signal [6] was 9.19 upbm affinity estimate (log intensity, higher = more binding, comparable within an allelic series) and the binding signal [19] was 9.36 upbm affinity estimate (log intensity, higher = more binding, comparable within an allelic series). For the same sequence, the binding signal [9] was 9.28 upbm affinity estimate (log intensity, higher = more binding, comparable within an allelic series), the binding signal [10] was 9.21 upbm affinity estimate (log intensity, higher = more binding, comparable within an allelic series) and the binding signal [12] was 9.24 upbm affinity estimate (log intensity, higher = more binding, comparable within an allelic series). For the same sequence, the binding signal [14] was 9.25 upbm affinity estimate (log intensity, higher = more binding, comparable within an allelic series).
With CCGAGTCC the binding signal [1] was 8.15 upbm affinity estimate (log intensity, higher = more binding, comparable within an allelic series), the binding signal [2] was 8.13 upbm affinity estimate (log intensity, higher = more binding, comparable within an allelic series) and the binding signal [20] was 9.18 upbm affinity estimate (log intensity, higher = more binding, comparable within an allelic series). For the same sequence, the binding signal [5] was 8.08 upbm affinity estimate (log intensity, higher = more binding, comparable within an allelic series) and the binding signal [21] was 9.67 upbm affinity estimate (log intensity, higher = more binding, comparable within an allelic series).
For CCGGGTGC, the binding signal [1] was 8.11 upbm affinity estimate (log intensity, higher = more binding, comparable within an allelic series), the binding signal [2] was 8.38 upbm affinity estimate (log intensity, higher = more binding, comparable within an allelic series) and the binding signal [5] was 8.21 upbm affinity estimate (log intensity, higher = more binding, comparable within an allelic series).
CTGGCGCA was tested, and the binding signal [1] was 8.11 upbm affinity estimate (log intensity, higher = more binding, comparable within an allelic series), the binding signal [2] was 8.09 upbm affinity estimate (log intensity, higher = more binding, comparable within an allelic series) and the binding signal [22] was 9.99 upbm affinity estimate (log intensity, higher = more binding, comparable within an allelic series). For the same sequence, the binding signal [5] was 8.2 upbm affinity estimate (log intensity, higher = more binding, comparable within an allelic series), the binding signal [23] was 6.29 upbm affinity estimate (log intensity, higher = more binding, comparable within an allelic series) and the binding signal [24] was 7.76 upbm affinity estimate (log intensity, higher = more binding, comparable within an allelic series). The binding signal [25] was 6.21 upbm affinity estimate (log intensity, higher = more binding, comparable within an allelic series), the binding signal [26] was 10 upbm affinity estimate (log intensity, higher = more binding, comparable within an allelic series) and the binding signal [27] was 7.58 upbm affinity estimate (log intensity, higher = more binding, comparable within an allelic series). The binding signal [28] was 7.71 upbm affinity estimate (log intensity, higher = more binding, comparable within an allelic series), the binding signal [29] was 7.74 upbm affinity estimate (log intensity, higher = more binding, comparable within an allelic series) and the binding signal [30] was 6.24 upbm affinity estimate (log intensity, higher = more binding, comparable within an allelic series). The binding signal [31] was 7.82 upbm affinity estimate (log intensity, higher = more binding, comparable within an allelic series).
For GCCAGGCA, the binding signal [1] was 8.27 upbm affinity estimate (log intensity, higher = more binding, comparable within an allelic series), the binding signal [2] was 8.55 upbm affinity estimate (log intensity, higher = more binding, comparable within an allelic series) and the binding signal [5] was 8.35 upbm affinity estimate (log intensity, higher = more binding, comparable within an allelic series).
For ATTAGGTG, the binding signal [1] was 10.8 upbm affinity estimate (log intensity, higher = more binding, comparable within an allelic series), the binding signal [2] was 11.2 upbm affinity estimate (log intensity, higher = more binding, comparable within an allelic series) and the binding signal [15] was 10 upbm affinity estimate (log intensity, higher = more binding, comparable within an allelic series). The binding signal [5] was 10.5 upbm affinity estimate (log intensity, higher = more binding, comparable within an allelic series) and the binding signal [16] was 8.8 upbm affinity estimate (log intensity, higher = more binding, comparable within an allelic series).
With CCCAGAGG the binding signal [1] was 7.95 upbm affinity estimate (log intensity, higher = more binding, comparable within an allelic series), the binding signal [2] was 7.77 upbm affinity estimate (log intensity, higher = more binding, comparable within an allelic series) and the binding signal [3] was 8.01 upbm affinity estimate (log intensity, higher = more binding, comparable within an allelic series). The binding signal [5] was 7.81 upbm affinity estimate (log intensity, higher = more binding, comparable within an allelic series), the binding signal [7] was 8 upbm affinity estimate (log intensity, higher = more binding, comparable within an allelic series) and the binding signal [32] was 7.09 upbm affinity estimate (log intensity, higher = more binding, comparable within an allelic series). The binding signal [24] was 7.67 upbm affinity estimate (log intensity, higher = more binding, comparable within an allelic series), the binding signal [33] was 10.2 upbm affinity estimate (log intensity, higher = more binding, comparable within an allelic series) and the binding signal [27] was 7.71 upbm affinity estimate (log intensity, higher = more binding, comparable within an allelic series). The binding signal [28] was 7.65 upbm affinity estimate (log intensity, higher = more binding, comparable within an allelic series), the binding signal [29] was 7.63 upbm affinity estimate (log intensity, higher = more binding, comparable within an allelic series) and the binding signal [34] was 10.3 upbm affinity estimate (log intensity, higher = more binding, comparable within an allelic series). For the same sequence, the binding signal [31] was 7.62 upbm affinity estimate (log intensity, higher = more binding, comparable within an allelic series) and the binding signal [35] was 7.15 upbm affinity estimate (log intensity, higher = more binding, comparable within an allelic series).
In the case of AACGATTA, the binding signal [1] is reported as 11.2 upbm affinity estimate (log intensity, higher = more binding, comparable within an allelic series), the binding signal [2] is reported as 12.3 upbm affinity estimate (log intensity, higher = more binding, comparable within an allelic series) and the binding signal [5] is reported as 11.3 upbm affinity estimate (log intensity, higher = more binding, comparable within an allelic series).
TTACATAA was tested, and the binding signal [1] was 9.95 upbm affinity estimate (log intensity, higher = more binding, comparable within an allelic series), the binding signal [2] was 10.4 upbm affinity estimate (log intensity, higher = more binding, comparable within an allelic series) and the binding signal [5] was 9.97 upbm affinity estimate (log intensity, higher = more binding, comparable within an allelic series).
